Holding throughout (assay): yeast three-hybrid, YBZ-1, SC-Leu-His + 0.5 mM 3-AT, 4 days
Details in all cases: tags: N-Gal4 AD-HA kept; label: inside an RPR1-promoter hybrid RNA with tandem MS2 sites; ssRNA

The target in one assay is T1, PUM1 PUF domain R6-CFN (Homo sapiens, UniProt Q14671 828-1176, N1043C;Y1044F;Q1047N).
T1 sequence: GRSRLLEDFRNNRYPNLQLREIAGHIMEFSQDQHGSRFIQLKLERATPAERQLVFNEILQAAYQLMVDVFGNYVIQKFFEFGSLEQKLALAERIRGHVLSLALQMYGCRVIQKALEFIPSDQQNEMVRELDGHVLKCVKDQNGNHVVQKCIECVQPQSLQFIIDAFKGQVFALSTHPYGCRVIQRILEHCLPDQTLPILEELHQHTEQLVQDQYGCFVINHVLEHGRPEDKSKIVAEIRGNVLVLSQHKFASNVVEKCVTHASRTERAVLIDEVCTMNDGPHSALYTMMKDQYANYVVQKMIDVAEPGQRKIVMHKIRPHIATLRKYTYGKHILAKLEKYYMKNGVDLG
Summed up: (§1)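 The interaction score is the log change in variant frequency from input to selection. Scores were computed in log2 with a pseudocount of 1 for absent variants, using Illumina sequencing of PCR-amplified repeat regions. The input came from four days on SC-Leu and the selection from four days on SC-Leu-His + 0.5 mM 3-AT. The cells were strain YBZ-1 (LexA–MS2 coat fusion, HIS3 reporter) co-expressing Pumilio-1 PUF domain libraries and matching RNA elements from a centromeric plasmid.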

Another assay addresses PUM1 PUF domain R1-RCC (Homo sapiens, UniProt Q14671 828-1176, S863R;R864C;Q867C). The procedure, abridged:
as §1

The next assay addresses PUM1 PUF domain R1-VRR (Homo sapiens, UniProt Q14671 828-1176, S863V;Q867R). The procedure, abridged:
as §1

The next assay concerns the target PUM1 PUF domain R7-SRR (Homo sapiens, UniProt Q14671 828-1176, N1080R;E1083R). The procedure, abridged:
as §1

The next assay has as its target PUM1 PUF domain R7-ERK (Homo sapiens, UniProt Q14671 828-1176, S1079E;N1080R;E1083K). The procedure, abridged:
as §1

Another assay concerns the target PUM1 PUF domain R7-KHS (Homo sapiens, UniProt Q14671 828-1176, S1079K;N1080H;E1083S). The procedure, abridged: as §1
Another assay deals with PUM1 PUF domain R4-NNL (Homo sapiens, UniProt Q14671 828-1176, H972N;Q975L). The procedure, abridged: as §1
For another assay, the target named is T2, PUM1 PUF domain R6-CWC (Homo sapiens, UniProt Q14671 828-1176, N1043C;Y1044W;Q1047C).
T2 sequence: T1 sequence with F217W, N220C
The procedure, abridged: as §1

In the next assay the target is PUM1 PUF domain R8-CFR (Homo sapiens, UniProt Q14671 828-1176, N1122C;Y1123F;Q1126R). The procedure, abridged: as §1

Numbering of substitutions follows the chain as printed.

With “GGCUAGAACUAGUGGAUCCCCCGGCGCCCGGCGGCUCGAGCCCGGGUAAGUGAAAAUAGUCUGCAUGCCGCCGGGCGCCAUGCCUGCAGGUCGACUCUAGAAAACAUG”, the binding signal with PUM1 PUF domain R6-CFN is 5.35 log2 enrichment (interaction score).

For the sequence “GGCUAGAACUAGUGGAUCCCCCGGCGCCCGGCGGCUCGAGCCCGGGUAAGUGUAAAUGGUCUGCAUGCCGCCGGGCGCCAUGCCUGCAGGUCGACUCUAGAAAACAUG”, the binding signal with PUM1 PUF domain R1-RCC was 2.4 log2 enrichment (interaction score). As for “GGCUAGAACUAGUGGAUCCCCCGGCGCCCGGCGGCUCGAGCCCGGGUAAGUGUAAAUUGUCUGCAUGCCGCCGGGCGCCAUGCCUGCAGGUCGACUCUAGAAAACAUG”, the binding signal is 2.58 log2 enrichment (interaction score) with PUM1 PUF domain R1-RCC and 1.88 log2 enrichment (interaction score) in the assay with PUM1 PUF domain R1-VRR. For the sequence “GGCUAGAACUAGUGGAUCCCCCGGCGCCCGGCGGCUCGAGCCCGGGUAAGUCUAAAUAGUCUGCAUGCCGCCGGGCGCCAUGCCUGCAGGUCGACUCUAGAAAACAUG”, the binding signal in the assay with PUM1 PUF domain R7-SRR is 2.92 log2 enrichment (interaction score); with PUM1 PUF domain R7-ERK, 5.87 log2 enrichment (interaction score); with PUM1 PUF domain R7-KHS, 3.33 log2 enrichment (interaction score). For the sequence “GGCUAGAACUAGUGGAUCCCCCGGCGCCCGGCGGCUCGAGCCCGGGUAAGUUUAAAUAGUCUGCAUGCCGCCGGGCGCCAUGCCUGCAGGUCGACUCUAGAAAACAUG”, in the assay with PUM1 PUF domain R7-SRR, the binding signal is 2.68 log2 enrichment (interaction score). Regarding “GGCUAGAACUAGUGGAUCCCCCGGCGCCCGGCGGCUCGAGCCCGGGUAAGUGUAUAUAGUCUGCAUGCCGCCGGGCGCCAUGCCUGCAGGUCGACUCUAGAAAACAUG”, in the assay with PUM1 PUF domain R4-NNL, the binding signal was 3 log2 enrichment (interaction score). Regarding “GGCUAGAACUAGUGGAUCCCCCGGCGCCCGGCGGCUCGAGCCCGGGUAAGUGUAAAUAGUCUGCAUGCCGCCGGGCGCCAUGCCUGCAGGUCGACUCUAGAAAACAUG”, the values for the binding signal with PUM1 PUF domain R4-NNL, in the assay with PUM1 PUF domain R6-CWC and with PUM1 PUF domain R8-CFR were 3.79 log2 enrichment (interaction score), 3 log2 enrichment (interaction score) and 4.47 log2 enrichment (interaction score), respectively. With “GGCUAGAACUAGUGGAUCCCCCGGCGCCCGGCGGCUCGAGCCCGGGUAAGUAUAAAUAGUCUGCAUGCCGCCGGGCGCCAUGCCUGCAGGUCGACUCUAGAAAACAUG”, in the assay with PUM1 PUF domain R7-KHS, the binding signal was 2.08 log2 enrichment (interaction score). As for “GGCUAGAACUAGUGGAUCCCCCGGCGCCCGGCGGCUCGAGCCCGGGUAAGUGUAAAUCGUCUGCAUGCCGCCGGGCGCCAUGCCUGCAGGUCGACUCUAGAAAACAUG”, in the assay with PUM1 PUF domain R1-VRR, the binding signal is 2.85 log2 enrichment (interaction score). Take “GGCUAGAACUAGUGGAUCCCCCGGCGCCCGGCGGCUCGAGCCCGGGUAAGCGUAAAUAGUCUGCAUGCCGCCGGGCGCCAUGCCUGCAGGUCGACUCUAGAAAACAUG”: the binding signal in the assay with PUM1 PUF domain R8-CFR is 4.3 log2 enrichment (interaction score).

For the origin of these results see PMC8384837, “Expanding the binding specificity for RNA recognition by a PUF domain”.
